The text below walks through data of PMC11006913.

Holding throughout (experiment): PBM; 200 nM protein, PBS
What all share (conditions): dsDNA, one strand shown

Test [1] concerns the target HOXB9 (Homo sapiens, UniProt P17482 171-250, T197M).
Test [2] has as its target HOXB9 (Homo sapiens, UniProt P17482 171-250).
The target in test [3] is HOXB9 (Homo sapiens, UniProt P17482 171-250, R186Q).
In another test the target is ALX3 (Homo sapiens, UniProt O95076 139-225, N203Q).
The target of test [4] is NKX3-2 (Homo sapiens, UniProt P78367 192-278, P234S).
The target in test [5] is NKX3-2 (Homo sapiens, UniProt P78367 192-278).
Chain of NKX3-2 (Homo sapiens, UniProt P78367 192-278) (P78367 192-278): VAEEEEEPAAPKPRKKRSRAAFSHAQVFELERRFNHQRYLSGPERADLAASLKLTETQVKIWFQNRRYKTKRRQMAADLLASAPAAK

Chain of HOXB9 (Homo sapiens, UniProt P17482 171-250) (P17482 171-250): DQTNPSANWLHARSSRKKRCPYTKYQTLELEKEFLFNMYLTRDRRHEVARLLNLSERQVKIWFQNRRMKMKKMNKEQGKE
Chain of HOXB9 (Homo sapiens, UniProt P17482 171-250, T197M) (P17482 171-250 T197M): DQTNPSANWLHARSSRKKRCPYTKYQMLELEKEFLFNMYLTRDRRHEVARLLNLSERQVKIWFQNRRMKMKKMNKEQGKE
Chain of HOXB9 (Homo sapiens, UniProt P17482 171-250, R186Q) (P17482 171-250 R186Q): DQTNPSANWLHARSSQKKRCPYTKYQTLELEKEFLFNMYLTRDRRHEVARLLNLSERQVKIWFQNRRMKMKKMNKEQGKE
Chain of NKX3-2 (Homo sapiens, UniProt P78367 192-278, P234S) (P78367 192-278 P234S): as the sequence (P78367 192-278) above, with P43S counted along it
Chain of ALX3 (O95076 139-225 N203Q): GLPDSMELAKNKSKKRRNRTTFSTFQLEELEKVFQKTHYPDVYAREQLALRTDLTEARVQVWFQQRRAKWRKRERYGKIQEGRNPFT

On to CCACGTCG, for which the binding signal in the test with HOXB9 [1] is 8.7 upbm affinity estimate (log intensity, higher = more binding, comparable within an allelic series); in the test with HOXB9 [2] it was 8.53 upbm affinity estimate (log intensity, higher = more binding, comparable within an allelic series); in the test with HOXB9 [3], 8.57 upbm affinity estimate (log intensity, higher = more binding, comparable within an allelic series).

In the case of GGCTCCGA, the binding signal is 8.49 upbm affinity estimate (log intensity, higher = more binding, comparable within an allelic series) in the test with HOXB9 [1]; 8.4 upbm affinity estimate (log intensity, higher = more binding, comparable within an allelic series) in the test with HOXB9 [2]; 8.41 upbm affinity estimate (log intensity, higher = more binding, comparable within an allelic series) in the test with HOXB9 [3].

On to ATTAACAA, for which the binding signal was 9.96 upbm affinity estimate (log intensity, higher = more binding, comparable within an allelic series) with HOXB9 [1] and 8.57 upbm affinity estimate (log intensity, higher = more binding, comparable within an allelic series) with ALX3.

Regarding ACACCCAG, the binding signal was 8.69 upbm affinity estimate (log intensity, higher = more binding, comparable within an allelic series) with HOXB9 [1]; 8.47 upbm affinity estimate (log intensity, higher = more binding, comparable within an allelic series) with HOXB9 [2]; 8.52 upbm affinity estimate (log intensity, higher = more binding, comparable within an allelic series) with HOXB9 [3].

For the sequence CAATCAAC, the binding signal with HOXB9 [1] was 9.17 upbm affinity estimate (log intensity, higher = more binding, comparable within an allelic series); in the test with HOXB9 [2], 9.95 upbm affinity estimate (log intensity, higher = more binding, comparable within an allelic series); in the test with HOXB9 [3] it was 9.93 upbm affinity estimate (log intensity, higher = more binding, comparable within an allelic series).

In the case of GAGCGCAA, the binding signal with HOXB9 [1] is 8.55 upbm affinity estimate (log intensity, higher = more binding, comparable within an allelic series); with HOXB9 [2] it was 8.29 upbm affinity estimate (log intensity, higher = more binding, comparable within an allelic series); with HOXB9 [3], 8.48 upbm affinity estimate (log intensity, higher = more binding, comparable within an allelic series).

Take AGGGCGTG: the binding signal in the test with HOXB9 [1] is 8.57 upbm affinity estimate (log intensity, higher = more binding, comparable within an allelic series); in the test with HOXB9 [2], 8.4 upbm affinity estimate (log intensity, higher = more binding, comparable within an allelic series); with HOXB9 [3], 8.53 upbm affinity estimate (log intensity, higher = more binding, comparable within an allelic series).

Take CGTGGCTC: the binding signal with HOXB9 [1] was 8.5 upbm affinity estimate (log intensity, higher = more binding, comparable within an allelic series); with HOXB9 [2], 8.18 upbm affinity estimate (log intensity, higher = more binding, comparable within an allelic series); with HOXB9 [3] it was 8.26 upbm affinity estimate (log intensity, higher = more binding, comparable within an allelic series).

ATAAATGA: the binding signal with HOXB9 [1] is 9.72 upbm affinity estimate (log intensity, higher = more binding, comparable within an allelic series); with HOXB9 [2], 11 upbm affinity estimate (log intensity, higher = more binding, comparable within an allelic series); in the test with HOXB9 [3], 10.8 upbm affinity estimate (log intensity, higher = more binding, comparable within an allelic series).

With GTGGCGGA, the binding signal in the test with HOXB9 [1] was 8.44 upbm affinity estimate (log intensity, higher = more binding, comparable within an allelic series); in the test with HOXB9 [2], 8.58 upbm affinity estimate (log intensity, higher = more binding, comparable within an allelic series); with HOXB9 [3] it was 8.61 upbm affinity estimate (log intensity, higher = more binding, comparable within an allelic series).

As to CCCCGGAC, the binding signal was 8.48 upbm affinity estimate (log intensity, higher = more binding, comparable within an allelic series) with HOXB9 [1]; 8.48 upbm affinity estimate (log intensity, higher = more binding, comparable within an allelic series) with HOXB9 [2]; 8.49 upbm affinity estimate (log intensity, higher = more binding, comparable within an allelic series) in the test with HOXB9 [3].

Take GGAACCCC: the binding signal was 8.42 upbm affinity estimate (log intensity, higher = more binding, comparable within an allelic series) with HOXB9 [1]; 8.48 upbm affinity estimate (log intensity, higher = more binding, comparable within an allelic series) with HOXB9 [2]; 8.46 upbm affinity estimate (log intensity, higher = more binding, comparable within an allelic series) in the test with HOXB9 [3].

Consider GGAGCTAC, for which the binding signal with HOXB9 [1] was 8.61 upbm affinity estimate (log intensity, higher = more binding, comparable within an allelic series); in the test with HOXB9 [2], 8.26 upbm affinity estimate (log intensity, higher = more binding, comparable within an allelic series); with HOXB9 [3] it was 8.53 upbm affinity estimate (log intensity, higher = more binding, comparable within an allelic series).

As to GTCCGGCA, the binding signal with HOXB9 [1] is 8.68 upbm affinity estimate (log intensity, higher = more binding, comparable within an allelic series); with HOXB9 [2] it was 8.51 upbm affinity estimate (log intensity, higher = more binding, comparable within an allelic series); with HOXB9 [3] it was 8.52 upbm affinity estimate (log intensity, higher = more binding, comparable within an allelic series).

Consider CGCCGGGA, for which the binding signal was 8.5 upbm affinity estimate (log intensity, higher = more binding, comparable within an allelic series) with HOXB9 [1]; 8.44 upbm affinity estimate (log intensity, higher = more binding, comparable within an allelic series) in the test with HOXB9 [2]; 8.47 upbm affinity estimate (log intensity, higher = more binding, comparable within an allelic series) with HOXB9 [3]; 10.5 upbm affinity estimate (log intensity, higher = more binding, comparable within an allelic series) with NKX3-2 [4]; 10.5 upbm affinity estimate (log intensity, higher = more binding, comparable within an allelic series) with NKX3-2 [5].

Regarding CGTCCGAC, the binding signal with HOXB9 [1] is 8.56 upbm affinity estimate (log intensity, higher = more binding, comparable within an allelic series); in the test with HOXB9 [2] it was 8.39 upbm affinity estimate (log intensity, higher = more binding, comparable within an allelic series); in the test with HOXB9 [3], 8.45 upbm affinity estimate (log intensity, higher = more binding, comparable within an allelic series).

As to GCCTCCGC, the binding signal with HOXB9 [1] is 8.43 upbm affinity estimate (log intensity, higher = more binding, comparable within an allelic series); with HOXB9 [2] it was 8.05 upbm affinity estimate (log intensity, higher = more binding, comparable within an allelic series); in the test with HOXB9 [3], 8.16 upbm affinity estimate (log intensity, higher = more binding, comparable within an allelic series).

With ACCGGCCT, the binding signal with HOXB9 [1] was 8.37 upbm affinity estimate (log intensity, higher = more binding, comparable within an allelic series); in the test with HOXB9 [2], 8.52 upbm affinity estimate (log intensity, higher = more binding, comparable within an allelic series); with HOXB9 [3], 8.47 upbm affinity estimate (log intensity, higher = more binding, comparable within an allelic series); in the test with NKX3-2 [4], 10.6 upbm affinity estimate (log intensity, higher = more binding, comparable within an allelic series); with NKX3-2 [5], 10.5 upbm affinity estimate (log intensity, higher = more binding, comparable within an allelic series).

In the case of ACCGGCCA, the binding signal with HOXB9 [1] was 8.45 upbm affinity estimate (log intensity, higher = more binding, comparable within an allelic series); with HOXB9 [2], 8.55 upbm affinity estimate (log intensity, higher = more binding, comparable within an allelic series); with HOXB9 [3], 8.63 upbm affinity estimate (log intensity, higher = more binding, comparable within an allelic series).

For AGGAACCC, the binding signal is 8.41 upbm affinity estimate (log intensity, higher = more binding, comparable within an allelic series) with HOXB9 [1]; 8.22 upbm affinity estimate (log intensity, higher = more binding, comparable within an allelic series) with HOXB9 [2]; 8.24 upbm affinity estimate (log intensity, higher = more binding, comparable within an allelic series) with HOXB9 [3].

In the case of CCTTCGCG, the binding signal with HOXB9 [1] was 8.71 upbm affinity estimate (log intensity, higher = more binding, comparable within an allelic series); in the test with HOXB9 [2], 8.45 upbm affinity estimate (log intensity, higher = more binding, comparable within an allelic series); with HOXB9 [3], 8.78 upbm affinity estimate (log intensity, higher = more binding, comparable within an allelic series).
